An excerpt weighted towards active compounds, which were near 6.5% of everything screened.
LASV entry inh: qHTS for Inhibitors of binding or entry into cells for Lassa Virus | Lassa virus pseudotype entry inhibition, cell reporter | Potency, µM (titrated, usually from 37.9 µM), for the others: at the top dose activity change, negative = inhibition, hits mostly inhibitors | hit rate 1.2% among 300,000 | AID 540256, 2011; calls by dose curve; tested in HEK293 cells; also: potency is read from the fitted curve at half-maximal effect; nearly all actives have a fitted effect of over 50% in size
VACV Venus inh: qHTS for Stage-Specific Inhibitors of Vaccinia Orthopoxvirus: Venus Reporter Primary qHTS; Potency, µM (top dose mostly 36.5 µM), without a hit: at the top dose activity change, negative = inhibition, most hits filed as inhibitors; hit rate 0.46% among 330,000; Vaccinia virus Venus reporter expression, fluorescence; calls by dose curve; tested in A549 cells; also: potency is read from the fitted curve at half-maximal effect; nearly all actives have a fitted effect of over 30% in size
HCMV antiviral: qHTS Assay for inhibitors of the human cytomegalovirus (HCMV) | activity change, negative = inhibition, % at 57.5 µM | AID 1259415, 2018 | HFF cells, HCMV-luciferase reporter, 72 h; active compounds read low | hit rate 4.5% among 410,000; in the data active = activity change below about -60%; inconclusive = no clear call, values can overlap the other calls; inactive = above about -39%
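Compounds were evaluated in HFFs infected with an HCMV luciferase reporter virus (MOI 1 PFU/cell). Luciferase in lysates collected 72 h post infection served as the replication measure.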
FMDV inh: High Throughput Screening for Foot and Mouth Disease Virus Antivirals; FMDV antiviral cell-based qHTS; Potency, µM (doses to about 57.9 µM), without a hit: at the top dose activity change, negative = inhibition, actives largely listed as inhibitors; hit rate 1.2% among 410,000; calls by dose curve; tested in HEK293T cells; also: read-out not given here; potency is read from the fitted curve at half-maximal effect; nearly all actives have a fitted effect of over 45% in size
Vaccinia mCherry: qHTS for Stage-Specific Inhibitors of Vaccinia Orthopoxvirus: mCherry Reporter Primary qHTS | hit rate 0.63% among 310,000 | Vaccinia virus mCherry reporter infection, fluorescence | Potency, µM (doses to about 36.5 µM), for inactives: at the highest dose activity change, negative = inhibition, actives largely listed as inhibitors; calls by dose curve; tested in A549 cells; also: potency is read from the fitted curve at half-maximal effect; nearly all actives have a fitted effect of over 35% in size
Marburg entry inh: qHTS for inhibitors of binding or entry into cells for Marburg Virus; Marburg virus pseudotyped entry inhibition, cell reporter; Potency, µM (titrated, usually from 37.8 µM), inactives show top-dose activity change, negative = inhibition, hits mostly inhibitors; hit rate 1.8% among 300,000; calls by dose curve; tested in HEK293 cells; also: potency is read from the fitted curve at half-maximal effect
Active calls of the source: *; i = inactive; ? = inconclusive; . = no result shown; ! = not active in a repeat; [ ] = another dose, or the depositor's remark. % is scaled to controls: 0 for no effect and ±100 for the full control effect.

SMILES	LASV entry inh	VACV Venus inh	HCMV antiviral	FMDV inh	Vaccinia mCherry	Marburg entry inh
O=S(=O)(c1ccc2c(c1)OCCO2)N1CCN(c2nc3ccccc3s2)CC1	-24%	-26%	?	.	-15%	22%
COc1ccc(/C=N/NC(=O)c2cccnc2)cc1CSc1ccccn1	-8%[46.1 µM]	-8%	?	7%	-18%	?
COc1cc2c(cc1OC)CN(S(C)(=O)=O)CC2	.	-6%	-85*	-10%	8%	.
Cc1ccc(NCC(=O)Nc2cccc(F)c2)cc1S(=O)(=O)N1CCCCCC1	?	-13%	-98*	?	-18%	?
O=C(NC[C@H]1CCCCN1)c1cc(OCC(F)(F)F)ccc1OCC(F)(F)F	.	.	.	-5%	.	.
CC(C)[C@@H]1CC[C@@H](C)C[C@@H]1P(=O)(c1ccccc1)c1ccccc1	8%	.	.	.	.	-30%
CC1CCCN(c2nc(N(C)c3ccccc3)nc(N)c2[N+](=O)[O-])C1 (stereo not given)	-21%	-25%	7	-21%	?	?
COc1ccc(CN2C(=O)C(CC(=O)NC3CCCC3)CC(C(=O)N(C(C)C)C(C)C)=C2C)cc1 (stereo not given)	.	-8%	-12	-4%	-16%	.
Cc1cc(=O)n2nc(N(C)CC(=O)NCc3cccc(Br)c3)sc2n1	-1%[46.1 µM]	0%	11	-20%	-5%	17%[46.1 µM]
CC(C)CC(=O)NC(Nc1ccccc1F)C(Cl)(Cl)Cl (stereo not given)	4%	-11%	-29	-8%	-4%	-25%
Cc1sc2c(c1C)c(=O)n(-c1ccccc1)c(=O)n2CC(=O)c1ccc(Cl)cc1	?	-14%	-10	-6%	-14%	?
Cc1cccc(C)c1N1C(=O)c2cccc([N+](=O)[O-])c2C1=O	10%	-12%	-63*	-26%	i	21%
COc1cc(OC)c(OC)cc1CNC(=O)c1cc(S(=O)(=O)N(C)c2ccccc2OC)ccc1C	.	.	-25	28µM*	.	.
COc1ccc(CCNC(=O)COc2coc(CN3c4ccccc4CC3C)cc2=O)cc1OC (stereo not given)	?	-15%	?	22µM*	0%	?
Cc1ccc2cccc(O)c2n1	.	-4%	.	.	-6%	.
COC(=O)C1=C(C)[C@@H](O)[C@@H](C)[C@](C)(c2cc(OC)c(C)c(OC)c2COc2ccccc2)O1	3%[14.3 µM]	.	.	.	.	6%[14.2 µM]
COc1ccc(COC(=O)c2cc([N+](=O)[O-])ccc2N2CCOCC2)cc1F	?	?	-73*	?	?	?
Cn1cc(Br)c(C(=O)Nc2ccc3c(C(F)(F)F)cc(=O)oc3c2)n1	.	.	-5	-10%	.	.
COc1ccc(C2=CC(c3ccc(F)cc3)n3ncc(C(=O)Nc4ccc(C)cc4)c3N2)cc1 (stereo not given)	?	-25%	-88*	0%	?	.
COc1ccccc1OCc1nc(C#N)c(NCc2ccc(C)cc2)o1	-8%[46.1 µM]	8%	2	-13%	-10%	-23%[46.1 µM]
O=C1c2ccccc2C(=O)N1c1cccc(O)c1	.	-21%	.	.	-9%	.
Cc1cc(Nc2nc3ccccc3c3nnc(C)n23)ccc1Br	19%[46.1 µM]	-10%	-5	-21%	-13%	.
C=C(C)Cc1c(C)c(C#N)c2[nH]c3ccccc3n2c1=O	?	-26%	-66*	?	-19%	13µM*
Cc1ccc(-c2nc(CS(=O)CC(=O)N3CCN(c4ccc(F)cc4)CC3)c(C)o2)cc1 (stereo not given)	?	-29%	-63*!	?	-25%	?
Cc1cc2nc(C)n(CCCNC(=O)Nc3cccc4ccccc34)c2cc1C	?	.	-80*	-23%	.	-13%
CCOc1ccccc1N(CC(=O)Nc1cccc(OC)c1)S(=O)(=O)c1ccccc1	?	-6%	-107*	-6%	0%	?
C=CC1=C2C=C(C3CC3)N(c3ccc(OC)cc3)C=C2C(=O)C(C)(OC(=O)c2ccco2)C1=O (stereo not given)	.	.	.	.	.	-22%[14.2 µM]
Cc1ccc(/C=C2/SC(=S)N(CCCC(=O)Nc3ccc(O)cc3)C2=O)cc1	?	?	-100*	7%	?	?

Compound activity from PubChem BioAssay.
